# Source: the supplement of paper PMC10723795
# ± gives the standard deviation of the averaged measurements.
# Test system: CHON-002
# Experiment: nucleolar normality score relative to DMSO (fraction of DMSO control); RPE1 is a non-cancer human cell line; higher = more normal nucleoli (less nucleolar stress)
# Procedure: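 Selected screen hits were validated in hTERT lines (BJ5TA, CHON-002, RPE1) and cancer lines (DLD1, HCT116). Cells were immunostained for nucleolin and UBF and the nucleolar normality score was measured per field of view, with 4 fields per drug. Scores are normalized to each cell line's own DMSO control. Dose and time are not stated for this panel.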
row,SMILES,nucleolar normality score
1,COC[C@H](NC(=O)c1cnc(C)s1)C(=O)N[C@@H](COC)C(=O)N[C@@H](Cc1ccccc1)C(=O)[C@@]1(C)CO1 [Oprozomib],0.548 ± 0.036
2,CN1CC[C@H](c2c(O)cc(O)c3c(=O)cc(-c4ccccc4Cl)oc23)[C@H](O)C1 [Flavopiridol],0.181 ± 0.013
3,COc1cccc2c1C(=O)c1c(O)c3c(c(O)c1C2=O)C[C@@](O)(C(=O)CO)C[C@@H]3O[C@H]1C[C@H](N)[C@H](O)[C@H](C)O1 [Doxorubicin],0.182 ± 0.039
4,CC(C)c1c2cc(-c3ccnc(NC4CCC(NC5CCOCC5)CC4)n3)ccc2nn1C (configuration not stated),0.281 ± 0.015
5,CCc1cnn2c(NCc3ccc[n+]([O-])c3)cc(N3CCCC[C@H]3CCO)nc12 [Dinaciclib],0.201 ± 0.018
6,CC(C)n1nc(-c2ccc3oc(N)nc3c2)c2c(N)ncnc21 [Sapanisertib],0.4 ± 0.023
7,CC(C)C[C@H](NC(=O)[C@H](CCc1ccccc1)NC(=O)CN1CCOCC1)C(=O)N[C@@H](Cc1ccccc1)C(=O)N[C@@H](CC(C)C)C(=O)[C@@]1(C)CO1 [Carfilzomib],0.453 ± 0.025
8,Cc1cnc(CNC(=O)c2c(=O)c3ccc(N4CCCN(C)CC4)nc3n3c2sc2ccccc23)cn1,0.487 ± 0.11
9,C=CCNC1=C2C[C@@H](C)C[C@H](OC)[C@H](O)[C@@H](C)/C=C(\C)[C@H](OC(N)=O)[C@@H](OC)/C=C\C=C(/C)C(=O)NC(=CC1=O)C2=O,0.408 ± 0.035
10,Cc1nc(-c2cn3c(n2)-c2ccc(-c4cnn(C(C)(C)C(N)=O)c4)cc2OCC3)n(C(C)C)n1 [Taselisib],0.444 ± 0.044
11,CN(C)CCNC(=O)c1cccn2c(=O)c3cc4ccccc4cc3nc12,0.0829 ± 0.03
12,CC(C)c1cc(C(=O)N2Cc3ccc(CN4CCN(C)CC4)cc3C2)c(O)cc1O [Onalespib],0.383 ± 0.023
